High-throughput results from PubChem BioAssay.
Shown are actives, neighbours in structure and some others; about 8.8% of the full set was active somewhere.
HTT aggregate: reduces HttQ103-GFP aggregates in PC12 cells; actives 1.1% (n = 220,000); PC12 HttQ103-GFP aggregates, Acumen cytometry, 40 h; Potency, µM (highest dose often 46.1 µM), for inactives: at the highest dose activity change, negative = inhibition, most hits filed as inhibitors; active = well fitted curve in the direction sought with a large enough effect; inconclusive = small, poorly fitted or top-dose-only effect, or another doubt; inactive = no such curve, though single readings can be large; an effect the other way counts as inactive or inconclusive; note: % is set by controls: 0 for no effect and ±100 for the full control effect; nearly all actives have a fitted effect of over 60% in size
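Ecdysone-promoter PC12 model expressing HTT exon 1 Q103 fused to GFP, induced by tebufenozide at 100 nM final. Compounds titrated; aggregates sized 1–25 µm scored on a 488 nm laser cytometer.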
HPGD inh: blocks human HPGD enzyme activity; P15428; purified HPGD, NADH fluorescence kinetic, PGE2 substrate; Potency, µM, for inactives: at the top dose activity change, negative = inhibition, hits mostly inhibitors; actives 4.3% (n = 150,000); AID 894; note: % is set by controls: 0 for no effect and ±100 for the full control effect
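NADH formation kinetics: reaction with 30 uM PGE2 and 1 mM NAD+ (final), 20 nM enzyme, Tris-HCl pH 8 with Tween 20, after 15 min compound preincubation at room temperature. Fluorescence change, last versus first of five reads.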
HTT cytoprotect: protects HTT-Q103 PC12 cells, measured by ATP. PC12 HTT-Q103 induced, cytoprotection, ATP luminescence, 40 h. Potency, µM (top dose mostly 56.4 µM), for inactives: cytoprotection (ATP increase), usual class: activators. actives 0.14% (n = 230,000). AID 1471; active = well fitted curve in the direction sought with a large enough effect; inconclusive = small, poorly fitted or top-dose-only effect, or another doubt; inactive = no such curve, though single readings can be large; an effect the other way counts as inactive or inconclusive; note: % of control where 0% means no effect; nearly all actives have a fitted effect of over 45% in size
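Compounds were screened for protection of PC12 cells against cell death after tebufenozide induction (100 nM final) of mutant Huntingtin exon 1 (Q103) fused to GFP.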
Lamin A splicing: LMNA splicing modulation; HeLa LMNA splicing GFP/RFP minigene ratio, 48 h; actives 0.01% (n = 200,000); Potency, µM (titrated, usually from 46.1 µM), inactives show at the highest dose ratio change, negative = inhibition, hits mostly inhibitors; active = well fitted inhibition curve with a large enough effect in the signal ratio, with a control signal flat, not every such curve was filed as active; inconclusive = small, poorly fitted or top-dose-only effect, or effect the other way, or a change in a side signal; the % refers to the signal ratio; note: % is set by controls: 0 for no effect and ±100 for the full control effect
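Read-out is the ratio of GFP to DsRed2 object intensity, acquired by 488 nm laser-scanning cytometry on HeLa lamin A-EGFP minigene reporter cells. Compound incubation 48 hrs at 37 °C in Opti-MEM with 2% FBS; DMSO 0.5% final.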
ALDH1A1 inh: blocks purified human ALDH1A1 activity | Purified ALDH1A1, NADH fluorescence, propionaldehyde substrate | Potency, µM (highest dose often 75.3 µM), without a hit: top-dose activity, negative = inhibition, hits mostly inhibitors | actives 7.3% (n = 220,000);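 note: plate controls were no enzyme wells and a reference inhibitor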
Target sequence (P00352 whole entry, looked up): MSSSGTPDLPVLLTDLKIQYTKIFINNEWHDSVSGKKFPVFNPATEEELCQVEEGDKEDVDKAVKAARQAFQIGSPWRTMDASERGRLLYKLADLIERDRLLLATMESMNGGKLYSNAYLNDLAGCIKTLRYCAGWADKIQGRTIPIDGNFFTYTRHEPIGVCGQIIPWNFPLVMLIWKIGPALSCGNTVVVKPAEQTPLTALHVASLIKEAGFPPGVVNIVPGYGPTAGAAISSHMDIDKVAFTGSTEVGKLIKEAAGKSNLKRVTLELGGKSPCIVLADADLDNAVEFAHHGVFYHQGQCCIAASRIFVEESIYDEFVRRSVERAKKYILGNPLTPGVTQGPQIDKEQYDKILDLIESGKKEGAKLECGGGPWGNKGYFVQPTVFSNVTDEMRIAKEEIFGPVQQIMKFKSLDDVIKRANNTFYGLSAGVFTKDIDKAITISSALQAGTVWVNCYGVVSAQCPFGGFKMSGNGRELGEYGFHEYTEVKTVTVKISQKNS
Starred values were filed as active, the others as inactive; ? = inconclusive; nt = not tested or not shown; ! = not confirmed by another sample; [ ] = another dose, or the depositor's remark. Unless noted, calls come from the whole dose curve; as a rule, active = well fitted inhibition curve with a large enough effect (not every such curve was filed as active); inconclusive = small, poorly fitted or top-dose-only effect, or another doubt; inactive = no such curve, though single readings can be large or run the other way. Potency is the fitted concentration of half-maximal effect.

SMILES	HTT aggregate	HPGD inh	HTT cytoprotect	Lamin A splicing	ALDH1A1 inh
COc1cc2c(cc1NC(=O)CSc1nnc(Cc3cccs3)n1Cc1ccco1)oc1ccccc12	-10.9%	-29.7%	-53.7%	-3.0%	5.01µM*
Cc1ccc(NC(=S)NNC(=S)Nc2ccc(C)cc2C)cc1	-13.7%[9.22 µM]	nt	-10.3%[10 µM]	nt	0.447µM*
CCN(Cc1cc(Cl)cc(C)c1O)Cc1c(O)ccc2ccccc12	nt	-5.5%	-14.8%[10 µM]	nt	-2.0%[13.5 µM]
CN(C)c1ccc(N2C(=O)CC(Sc3ccccc3C(=O)O)C2=O)cc1 (configuration not stated)	-18.4%	-10.4%	2.3%[10 µM]	-15.2%	1.26µM*
CC(=O)Nc1c(C)nn(-c2ccccc2)c1N1CCC(C(=O)Nc2ccc(F)cc2Cl)CC1	nt	nt	nt	-4.7%[46 µM]	nt
Cc1cc(C(=O)CN2C(=O)C(=O)N(CC(C)C)C2=O)c(C)n1-c1ccccc1F	-20.5%	nt	-34.6%	nt	?
COc1ccc(C2N=C(N)Nc3nc4ccccc4n32)cc1 (configuration not stated)	nt	nt	nt	0.5%[46 µM]	nt
O=C(NNC(=S)Nc1ccc(Cl)c(Cl)c1)c1ccccn1	nt	nt	nt	nt	3.16µM*
COc1ccc(NC(=O)Nc2nnc(-c3ccncc3)s2)cc1	20µM*	nt	-23.5%	-18.1%[46 µM]	-11.2%
COc1ccc(CSc2nc3ccccc3[nH]2)cc1	-24.4%	-20.2%	-100.4%	15.1%	-0.1%
O=C(c1ccco1)N1CCN(C(c2ccccc2F)c2nnnn2Cc2cccs2)CC1 (configuration not stated)	-2.5%	-5.0%	23.3%[10 µM]	-9.5%	17.8µM*
Cc1cc2cc(C(c3nnnn3CC3CCCO3)N3CCCc4ccccc43)c(=O)[nH]c2cc1C (configuration not stated)	-11.1%	?	-26.6%[10 µM]	-6.4%	2.51µM*
COc1cc(NC(=O)c2nnn(Cc3ccc(SC)cc3)c2N)cc(OC)c1	-3.8%	-14.0%	4.3%	-1.8%	7.94µM*
CCn1c(SCC(=O)Nc2cc3oc4ccccc4c3cc2OC)nnc1-c1cccs1	0.7%	-4.2%	-10.4%	-0.2%	12.6µM*
Cc1c(C(=O)N2CCc3ccccc3C2)sc2nc(-c3ccccc3)cn12	-10.4%	7.08µM*	-4.1%[1.9 µM]	?	?
COc1ccc(N(CC(=O)NCCSCc2ccco2)S(=O)(=O)c2ccccc2)cc1	10.6%[9.22 µM]	nt	12.4%[10 µM]	nt	?
CCCn1nnc(NC(=O)c2ccc(Cl)cc2Cl)n1	-6.8%	-22.2%	-52.9%[10 µM]	8.5%	?
S=C1NC(c2ccccc2)N2C(=S)NC(c3ccccc3)N12 (configuration not stated)	-25.3%	25.1µM*	-2.4%	10.6%	12.6µM*
N#CCCN(C(=O)CO/N=C/c1cccc([N+](=O)[O-])c1)c1ccccc1	4.5%	nt	-12.1%	?	25.1µM*
CC(=O)c1cccc(NC=C2C(=O)OC3(CCCCC3)OC2=O)c1	24.1%	-26.3%	-1.4%	-1.0%	2.24µM*
Cc1cc(C)n(-c2nc(Nc3ccccc3C(F)(F)F)nc(-n3nc(C)cc3C)n2)n1	10µM*	-10.1%	11.2%[1.9 µM]	?	2.6%
Cc1cc(C)c(C#N)c(SCCS(=O)(=O)Cc2ccc(Cl)cc2)n1	1.8%	-17.1%	2.6%	-0.6%	5.01µM*
CC(C)(C)N1C(=O)c2ccc(C(=O)NCc3ccco3)cc2C1=O	-7.7%	-14.2%	-12.8%	9.7%	8.91µM*
CO[C@@H]1/C=C\O[C@]2(C)Oc3c(C)c(O)c4c(O)c(c(CN5CCN(C)CC5)c(O)c4c3C2=O)NC(=O)/C(C)=C\C=C[C@@H](C)[C@@H](O)[C@H](C)[C@@H](O)C(C)[C@H](OC(C)=O)[C@@H]1C (some centres not stated)	nt	-12.2%	nt	nt	10.3%[13.5 µM]
Cc1ccc(NS(=O)(=O)c2cc([N+](=O)[O-])ccc2NNC(=S)Nc2cc(C)ccc2C)c(C)c1	?	7.94µM*	27.0%[0.074 µM]	?	2.82µM*
SMILES	HTT aggregate	HPGD inh	HTT cytoprotect	Lamin A splicing	ALDH1A1 inh
CCC(C)Nc1nc(C)nc2c1oc1ccccc12 (configuration not stated)	33.8%[9.22 µM]	nt	?	nt	nt
CN(C)/N=C/C=C1\CCC/C(=C\c2ccc(F)c(F)c2)C1=O	19.9%	nt	-30.3%	nt	?
COCCNC(=O)CSc1nc(-c2ccc(C)cc2)nc2c1c(=O)n(C)c(=O)n2C	nt	nt	nt	0.9%[46 µM]	nt
Cc1cccc(-c2noc(-c3ccc(Cl)cc3[N+](=O)[O-])n2)c1	-10.1%	14.1µM*	2.9%[10 µM]	?	-0.6%
CCCNC(=O)c1ccc2c(c1)ncn2-c1cc(C)cc(C)c1	-20.0%	nt	-73.7%	nt	2.1%
Cc1ccc(S(=O)(=O)NC(C)(C)CSc2ccccn2)cc1	8.6%	-2.5%	32.7%[10 µM]	?	?
O=C(CSc1ncnc2nc[nH]c12)c1ccccc1	?	28.2µM*!	7.1%[10 µM]	?	28.2µM*!
CCN(CC)c1ccc(/C=C(\C#N)c2nc(-c3cccs3)c(NC(C)=O)s2)cc1	12.6µM*	nt	3.3%[10 µM]	?	?
Cn1c(=O)n(CCc2ccccc2)c(=O)c2c1nc1n2CCCN1Cc1ccccc1	-51.7%	-8.7%	-31.0%	?	?
CCN(CC)S(=O)(=O)c1cccc(-c2n[nH]c(=S)n2CC(C)C)c1	16.6%	nt	-16.1%	nt	7.94µM*
O=C(Cc1cccs1)N1CCCC(c2nc3c(nnn3Cc3ccccc3Cl)c(=O)[nH]2)C1 (configuration not stated)	7.0%	?	16.1%	24.6%	?
O=C(c1cccc(Cl)c1)N1CCC(N2CCC(C(=O)N3CCOCC3)CC2)CC1	-5.8%[9.22 µM]	nt	-7.0%[10 µM]	nt	-9.3%
CCOc1ccc(C(C)=O)cc1CN1C(=O)NC2(CCCCCCC2)C1=O	-18.1%	nt	-34.7%	-8.6%[46 µM]	?
CCOC(=O)c1sc(NC(=O)c2noc3c2CCCC3)c(C(=O)OCC)c1C	nt	nt	-10.8%	nt	nt
COCCSc1ccccc1C(=O)Nc1cc(C)on1	-1.1%	31.6µM*	-3.1%	3.5%	?
Cc1cc(C)c(C#N)c(SCC(=O)C(C)(C)C)n1	-23.8%	31.6µM*	-13.7%	29.7%	?
